This passage reports composite z-score, composite Z-score and z-score results from PubChem BioAssay.

Active and inactive are the calls of the source.

One experiment concerns the target Albumin (Bos taurus) (UniProt P02769). The experiment is described as follows: bovine serum albumin binders on microarray, profiling panel, artefact control for SMM control protein annotation, biochemical, small-molecule microarray, Alexa647 label, 635/667 nm fluorescence (AID 1118).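 Note: score merges 667 nm emission intensity and signal-to-noise per printed compound spot.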 The settings on record: BSA-A647 binding, fluorescence 635 nm, higher = more signal.

The nature of experiment [1]: small-molecule microarray binders of probe aXIP, primary screen, biochemical, NeuroSMM set, 635/667 nm fluorescence (AID 1119).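 Note: probe is the protein aXip251-270 applied at 1 µg/mL to compound-printed slides; binding of probe to printed compounds measured as 667 nm fluorescence plus signal to noise.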 The settings on record: higher = more signal, called active from +8 up or from −8 down.
A short description of experiment [2]: small-molecule binders of probe aNOTCH3, primary screen, biochemical, small-molecule microarray, 635/667 nm fluorescence (AID 1120).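 Note: probe is a biotin-tagged antibody raised against NOTCH3 rather than NOTCH3 protein; score merges spot fluorescence near 667 nm with spot signal to noise.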 The settings on record: higher = more signal.
A short description of experiment [3]: small-molecule binders of probe aNOTCH2, primary screen, biochemical, small-molecule microarray, 635/667 nm fluorescence (AID 1121).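 Note: score merges feature fluorescence read at 667 nm with its signal to noise.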 The following applies: higher = more signal.
The target of experiment [4] is Carbonic anhydrase 2 (Homo sapiens) (UniProt P00918). The experiment is described as follows: CAII small-molecule binders, profiling panel, biochemical, small-molecule microarray, Alexa647-labelled CAII (AID 1122). The following applies: CAII-A647 binding fluorescence, higher = more signal.
Experiment [5] can be described thus: COS7 lysate on small-molecule microarray, probe aHis, 635 nm (AID 1123).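 Note: z-score combines 667nm fluorescence intensity with signal-to-noise per printed compound spot.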 The following applies: COS7 cell lysate, fluorescence, higher = more signal.
The nature of experiment [6]: compound binding in COS7 lysate, probe aLAP1, primary screen, cell lysate, small-molecule microarray (AID 1124).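 Note: lysate comes from COS7 cells expressing LAP1 and is applied at 0.3 µg/mL; score merges spot fluorescence near 667 nm with signal-to-noise over triplicate slides.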 The settings on record: probe aLAP1, fluorescence, higher = more signal.
The next experiment concerns Sam68 (KHDRBS1). The experiment is described as follows: Sam68 small-molecule binders, primary screen, biochemical, small-molecule microarray, 635 nm fluorescence (AID 1125).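 Note: score merges 667 nm channel intensity with signal to noise over triplicate slides.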 The settings on record: small-molecule microarray binding, higher = more signal.
For experiment [7], the system named is Chordin-like protein 2 (CHRDL2). The experiment is described as follows: CHRDL2 small-molecule binders, primary screen, biochemical, small-molecule microarray, 635 nm fluorescence (AID 1126).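 Note: printed compound slides probed with Chrdl2 protein at 4 µg/mL for 1 h at 4 C; score merges 667 nm emission intensity with signal to noise over three replicate slides.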 The following applies: small-molecule microarray binding, fluorescence 635 nm; higher = more signal.
Experiment [8] has as its target Concanavalin-A (Canavalia ensiformis) (UniProt P02866). The experiment is described as follows: ConA small-molecule binders, primary screen, artefact control for SMM control protein annotation, biochemical, small-molecule microarray, Alexa647 label, 635 nm (AID 1127).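 Note: z combines 667 nm emission intensity with signal-to-noise across three replicate slides.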 The following applies: ConA-A647 binding fluorescence, higher = more signal.
The nature of experiment [9]: anti-His antibody binders, primary screen, artefact control for SMM control protein annotation, biochemical, small-molecule microarray, 635 nm fluorescence (AID 1128).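 Note: score merges feature fluorescence with signal-to-noise for each printed compound spot.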 The following applies: anti-His Alexa647 antibody binding, higher = more signal.
The test system of experiment [10] is Human papillomavirus type 1a E7 protein (residues 1-88). The experiment is described as follows: HPV1a E7 small-molecule binders, primary screen, biochemical, small-molecule microarray, residues 1-88, 635 nm (AID 1129). The following applies: small-molecule microarray binding, fluorescence 635 nm; higher = more signal.
Experiment [11] has as its target Focal adhesion kinase 1 (Homo sapiens) (UniProt Q05397). The experiment is described as follows: small-molecule microarray binders of FAK, primary screen, biochemical, 635/667 nm fluorescence, BSA, DTT (AID 1130).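 Note: composite of spot emission at 667 nm and signal to noise over triplicate slides.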 The following applies: PTK2 binding, 635 nm fluorescence, higher = more signal.
Experiment [12] has as its system Fibrinogen (Alexa647-labelled). The experiment is described as follows: fibrinogen binders on compound microarrays, profiling panel, artefact control for SMM control-protein annotation, biochemical, small-molecule microarray, 635/667 nm fluorescence (AID 1131).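 Note: z-score merges 667 nm fluorescence with per-spot signal-to-noise over triplicate slides.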 The settings on record: fibrinogen-A647 binding fluorescence, higher = more signal.
For experiment [13], the target named is Follistatin (Homo sapiens) (UniProt P19883). The experiment is described as follows: follistatin binders on small-molecule microarrays, primary screen, biochemical, small-molecule microarray, 635/667 nm fluorescence (AID 1132). The following applies: FST binding, 635 nm fluorescence, higher = more signal.
Chain of Follistatin (Homo sapiens) (P19883 whole entry, looked up): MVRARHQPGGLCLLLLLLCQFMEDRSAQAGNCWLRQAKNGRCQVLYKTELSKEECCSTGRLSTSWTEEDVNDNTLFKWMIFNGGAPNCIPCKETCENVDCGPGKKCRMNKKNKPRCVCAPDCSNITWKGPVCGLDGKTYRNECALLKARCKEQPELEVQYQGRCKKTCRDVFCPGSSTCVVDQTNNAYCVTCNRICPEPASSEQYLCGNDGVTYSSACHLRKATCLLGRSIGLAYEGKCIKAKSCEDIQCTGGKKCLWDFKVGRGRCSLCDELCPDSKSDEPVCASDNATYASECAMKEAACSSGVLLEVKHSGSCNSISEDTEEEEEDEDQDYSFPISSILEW
In experiment [14] the target is Fibroblast growth factor 2 (Homo sapiens) (UniProt P09038). The experiment is described as follows: FGF2 binders on small-molecule microarrays, primary screen, biochemical, small-molecule microarray, 635/667 nm fluorescence (AID 1133). The settings on record: small-molecule microarray binding, FGF2, fluorescence 635/667; higher = more signal.
Chain of Fibroblast growth factor 2 (Homo sapiens) (P09038 whole entry, looked up): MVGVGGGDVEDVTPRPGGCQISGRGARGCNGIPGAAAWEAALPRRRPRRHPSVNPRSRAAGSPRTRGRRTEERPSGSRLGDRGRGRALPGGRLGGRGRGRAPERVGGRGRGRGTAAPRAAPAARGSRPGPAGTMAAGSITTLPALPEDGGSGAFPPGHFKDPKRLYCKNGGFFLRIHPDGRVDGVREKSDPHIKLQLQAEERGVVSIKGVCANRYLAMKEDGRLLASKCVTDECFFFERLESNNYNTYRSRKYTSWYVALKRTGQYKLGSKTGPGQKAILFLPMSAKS
A short description of experiment [15]: mitochondrial membrane potential change in A549 cells, profiling panel, cell-based, JC-1 fluorescence, basal, 24 h, 100 nL (AID 1138).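 Note: A549 lung adenocarcinoma cells under basal conditions with no added stimulus; test concentration not given here.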 The settings on record: higher = more signal.
Another experiment deals with Lefty1. The experiment is described as follows: Lefty1 binders on small-molecule microarrays, primary screen, biochemical, small-molecule microarray, 635/667 nm fluorescence (AID 1139). The settings on record: small-molecule microarray binding, fluorescence 635/667; higher = more signal.
In experiment [16] the test system is wheat germ agglutinin (Triticum aestivum), Alexa647-labelled. The experiment is described as follows: wheat germ agglutinin binders on compound microarrays, profiling panel, artefact control for SMM control-protein annotation, biochemical, small-molecule microarray, 635/667 nm fluorescence (AID 1140).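 Note: score merges 667 nm feature emission with signal to noise over triplicate slides.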 The following applies: WGA-A647 binding, 635 nm fluorescence, higher = more signal.

Experiment [17] has as its target Luciferin 4-monooxygenase (Photinus pyralis) (UniProt P08659). The experiment is described as follows: firefly luciferase enzyme inhibitors, primary screen, biochemical, luminescence, purified enzyme, 2006 set (AID 1141).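 Note: cell-free assay with purified firefly luciferase at 100 ng per well in PBS; test concentration not given here.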 The settings on record: SteadyGlo luminescence, 30 min, higher = more signal, called active from +8 up or from −8 down.

Chain of Focal adhesion kinase 1 (Homo sapiens) (Q05397 whole entry, looked up): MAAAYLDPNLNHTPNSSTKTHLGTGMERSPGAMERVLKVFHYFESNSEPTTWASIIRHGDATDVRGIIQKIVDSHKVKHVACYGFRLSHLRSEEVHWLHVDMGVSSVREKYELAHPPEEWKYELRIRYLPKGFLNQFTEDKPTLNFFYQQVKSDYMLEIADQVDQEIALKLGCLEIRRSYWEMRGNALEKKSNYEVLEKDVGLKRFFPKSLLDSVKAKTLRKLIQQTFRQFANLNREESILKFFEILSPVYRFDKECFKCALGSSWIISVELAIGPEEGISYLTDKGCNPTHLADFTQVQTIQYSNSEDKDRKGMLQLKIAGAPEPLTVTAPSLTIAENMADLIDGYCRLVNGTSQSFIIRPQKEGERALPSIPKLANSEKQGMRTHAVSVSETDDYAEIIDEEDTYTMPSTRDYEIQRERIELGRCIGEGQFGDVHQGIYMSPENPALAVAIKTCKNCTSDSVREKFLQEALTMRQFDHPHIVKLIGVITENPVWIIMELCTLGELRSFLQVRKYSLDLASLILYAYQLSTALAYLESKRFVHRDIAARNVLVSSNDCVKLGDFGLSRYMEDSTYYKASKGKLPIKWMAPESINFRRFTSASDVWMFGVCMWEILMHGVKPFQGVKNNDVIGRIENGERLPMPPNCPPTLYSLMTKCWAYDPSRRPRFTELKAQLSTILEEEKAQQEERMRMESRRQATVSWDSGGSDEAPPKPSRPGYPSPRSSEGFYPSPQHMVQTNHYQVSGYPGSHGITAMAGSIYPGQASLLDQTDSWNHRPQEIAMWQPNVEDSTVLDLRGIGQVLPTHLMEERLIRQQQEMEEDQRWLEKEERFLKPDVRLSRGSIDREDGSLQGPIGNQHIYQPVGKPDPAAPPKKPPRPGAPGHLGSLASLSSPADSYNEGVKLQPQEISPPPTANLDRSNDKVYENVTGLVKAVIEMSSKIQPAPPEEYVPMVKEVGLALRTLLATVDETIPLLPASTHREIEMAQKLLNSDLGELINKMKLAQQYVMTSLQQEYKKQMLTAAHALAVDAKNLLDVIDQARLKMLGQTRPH
Chain of Albumin (Bos taurus) (P02769 whole entry, looked up): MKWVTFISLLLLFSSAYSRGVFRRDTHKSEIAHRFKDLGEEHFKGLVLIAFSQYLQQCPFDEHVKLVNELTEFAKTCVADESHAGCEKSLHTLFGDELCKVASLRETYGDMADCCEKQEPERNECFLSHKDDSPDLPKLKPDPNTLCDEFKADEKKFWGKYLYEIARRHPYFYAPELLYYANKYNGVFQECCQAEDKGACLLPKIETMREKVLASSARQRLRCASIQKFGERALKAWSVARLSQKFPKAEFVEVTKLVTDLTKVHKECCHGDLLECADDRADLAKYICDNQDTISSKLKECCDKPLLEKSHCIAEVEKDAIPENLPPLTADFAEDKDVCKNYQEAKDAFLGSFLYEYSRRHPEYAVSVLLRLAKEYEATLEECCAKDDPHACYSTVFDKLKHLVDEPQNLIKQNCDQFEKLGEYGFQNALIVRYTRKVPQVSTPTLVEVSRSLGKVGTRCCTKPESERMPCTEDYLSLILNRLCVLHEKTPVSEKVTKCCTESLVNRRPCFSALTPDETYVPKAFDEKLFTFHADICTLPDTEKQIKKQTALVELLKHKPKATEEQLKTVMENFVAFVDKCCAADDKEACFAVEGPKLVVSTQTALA
Chain of Luciferin 4-monooxygenase (Photinus pyralis) (P08659 whole entry, looked up): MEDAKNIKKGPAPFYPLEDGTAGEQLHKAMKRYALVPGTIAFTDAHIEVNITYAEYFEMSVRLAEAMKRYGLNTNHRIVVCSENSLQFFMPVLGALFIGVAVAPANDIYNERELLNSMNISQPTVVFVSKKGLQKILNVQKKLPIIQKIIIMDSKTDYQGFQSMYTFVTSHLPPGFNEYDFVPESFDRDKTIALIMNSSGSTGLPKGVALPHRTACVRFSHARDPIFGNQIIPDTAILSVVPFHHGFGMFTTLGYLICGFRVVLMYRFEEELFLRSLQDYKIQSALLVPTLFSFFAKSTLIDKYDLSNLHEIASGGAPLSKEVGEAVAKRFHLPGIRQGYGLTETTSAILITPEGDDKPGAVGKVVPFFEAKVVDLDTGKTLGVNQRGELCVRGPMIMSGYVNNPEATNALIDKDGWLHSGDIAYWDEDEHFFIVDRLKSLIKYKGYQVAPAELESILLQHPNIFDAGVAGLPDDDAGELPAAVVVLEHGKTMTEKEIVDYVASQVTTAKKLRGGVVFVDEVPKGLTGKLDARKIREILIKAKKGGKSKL
Chain of Concanavalin-A (Canavalia ensiformis) (P02866 whole entry, looked up): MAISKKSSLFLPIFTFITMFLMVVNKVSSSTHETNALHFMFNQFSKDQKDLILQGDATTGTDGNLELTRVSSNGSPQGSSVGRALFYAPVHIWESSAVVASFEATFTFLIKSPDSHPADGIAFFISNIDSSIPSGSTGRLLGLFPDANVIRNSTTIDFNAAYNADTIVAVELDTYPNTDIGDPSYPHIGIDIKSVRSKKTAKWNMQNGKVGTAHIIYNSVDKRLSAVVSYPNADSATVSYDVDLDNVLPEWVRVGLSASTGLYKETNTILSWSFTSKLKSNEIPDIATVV

For the compound `CCN1C(=O)[C@H]2[C@H]3[C@H](O)[C@H](O)CC(=NOC[C@@H](O)COCc4ccco4)[C@H]3CC[C@H]2C1=O`, the composite z-score was 0.532 in the experiment with Albumin (Bos taurus); -0.18 in experiment [2]; -0.16 in experiment [3]; 0.093 in experiment [4]; -0.303 in experiment [5]; 0.0965 in experiment [6]. The composite z-score is 0.971 in the experiment with Sam68 (KHDRBS1); 1.5 in [7]; -1.26 in [8]; -1.13 in experiment [9]; -0.516 in experiment [10]; 0.0699 in [11]. Further, the composite z-score is -0.554 in experiment [12]; 1.39 in experiment [13]; 1.66 in experiment [14]; 1.55 in the experiment on Lefty1; -0.976 in experiment [16]. The composite Z-score in experiment [1] is 0.525 (inactive). Also, the results for the z-score in experiment [15] and in [17] were 0.0801 and -0.941 (inactive), respectively.
In the case of `O=C1C=C[C@@H](O)[C@@H]2[C@@H]3C(=O)N(C4CCCCC4)C(=O)[C@@H]3CC[C@@H]12`, the composite z-score in the experiment with Albumin (Bos taurus) was 0.13; in experiment [2], 0.0738; in experiment [3] it was -0.126; in experiment [4] it was 0.143; in [5], 0.214; in experiment [6], 0.196. The composite z-score in the experiment on Sam68 (KHDRBS1) came to 0.595; in [7], 0.542; in experiment [8] it was 0.273; in experiment [9] it was 0.575; in experiment [10], 0.55; in experiment [11], 0.431. For the same compound, the composite z-score in experiment [12] is 0.831; in experiment [13] it was 1.21; in experiment [14], 0.826; in the experiment with Lefty1, 0.629; in experiment [16], 0.0297. Moreover, the composite Z-score in [1] was -0.388 (inactive). The z-score in experiment [15] was 1.09; in [17], -0.611 (inactive).
With `CC(CCN1CCCc2nc(C)c(C)cc21)=NO[C@H](C)c1cn([C@H](CO)Cc2ccccc2)nn1`, the composite z-score in the experiment with Albumin (Bos taurus) was 0.177; in [2] it was 0.159; in experiment [3], -0.112; in experiment [4], 0.236; in [5] it was 0.497; in experiment [6], 0.0249. Moreover, the composite z-score was 1.28 with Sam68 (KHDRBS1); 0.618 in experiment [7]; -0.113 in experiment [8]; 0.906 in experiment [9]; 0.474 in experiment [10]; 0.402 in experiment [11]. Moreover, the composite z-score was 0.166 in experiment [12]; 0.564 in experiment [13]; 0.559 in experiment [14]; 0.931 in the experiment on Lefty1; 0.108 in experiment [16]. Further, in [1], the composite Z-score was 0.271 (inactive). Moreover, the z-score was -0.776 in experiment [15] and 0.0837 (inactive) in [17].
`CO[C@@H]1C=CCC(=O)N[C@@H](C)C(=O)OC[C@@H](NS(=O)(=O)c2ccc(C)cc2)[C@H](C)C=CCC(=O)OC[C@H]1C`: the composite z-score was -1.19 in the experiment with Albumin (Bos taurus); -0.0898 in experiment [2]; -0.242 in experiment [3]; -0.662 in experiment [4]; -0.971 in experiment [5]; -0.0366 in experiment [6]. In addition, the composite z-score was -0.583 with Sam68 (KHDRBS1); 1.07 in [7]; -0.479 in experiment [8]; -0.605 in [9]; -0.56 in experiment [10]; -0.0987 in experiment [11]. In addition, the composite z-score was -0.14 in [12]; 0.833 in experiment [13]; 0.638 in experiment [14]; 0.841 in the experiment on Lefty1; 0.326 in [16]. Further, in [1], the composite Z-score was 0.51 (inactive). For the same compound, the values for the z-score in [15] and in experiment [17] were -0.198 and -0.567 (inactive), respectively.
As to `O=C1[C@H]2CCn3c(=O)n(-c4ccccc4)c(=O)n3[C@H]2[C@H](O)[C@@H]2O[C@H]12`, the composite z-score with Albumin (Bos taurus) is 0.0407; in experiment [2], -0.177; in experiment [3], -0.0651; in experiment [4] it was 0.0463; in [5], 0.178; in experiment [6] it was -0.34. Also, the composite z-score with Sam68 (KHDRBS1) is -0.319; in experiment [7], 0.37; in experiment [8], 0.218; in experiment [9] it was -0.0114; in [10] it was 0.301; in experiment [11], -0.339. Also, the composite z-score in experiment [12] is 0.418; in [13], -0.0705; in experiment [14], 0.127; in the experiment on Lefty1, 0.278; in experiment [16], 0.465. Moreover, the composite Z-score in [1] is -0.916 (inactive). The values for the z-score in experiment [15] and in experiment [17] were 0.718 and 0.0786 (inactive), respectively.
